Compound activity deposited in PubChem by Broad Institute.
A selection: hits, their analogues and other compounds. The true share with any hit is near 0.54%.
Vc quorum ag-1: induces V. cholerae light production without autoinducers; actives 0.16% (n = 350,000); activation, % at 18.7 µM; V. cholerae BH1578 lux reporter, luminescence, 6 h; in the data active = activation mostly above about 9.7%, no sharp cut-off
FadD28 binding: inhibitors of Mycobacterium tuberculosis FadD28 bisubstrate binding | inhibition, % at 12.5 µM | actives 0.22% (n = 360,000) | FadD28 bisubstrate probe binding, fluorescence polarization; in the data active = inhibition above about 8.5%, passing the limit was not always enough
BioA inh: inhibitors of Mycobacterium tuberculosis BioA enzyme | actives 0.096% (n = 360,000) | AID 602481 | inhibition, % at 9.99 µM | purified M. tuberculosis BioA enzyme, plate reader; in the data active = inhibition above about 40%
TcdB GH inh: inhibitors of Clostridioides difficile toxin B glycohydrolase; P18177; TcdB glycohydrolase enzymatic assay, plate reader; inhibition, % at 9.99 µM; actives 0.24% (n = 350,000); AID 652162; in the data active = inhibition above about 10%
Vc quorum ag-2: quorum light induction in BH1578 reporter strain; shares compounds with Vc quorum ag-1; V. cholerae BH1578 lux reporter, luminescence, 6 h; activation, % at 50 µM; 620 tested, under 10 active; call rule not given here
HeLa 24h tox: cytotoxicity in HeLa cells at 24 hours; shares compounds with Vc quorum ag-1; HeLa viability, CellTiter-Glo ATP luminescence; activity change, negative = cytotoxicity, % at 35 µM; 25 tested, under 10 active; AID 624140;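 active = signal drop with fitted half-maximal concentration at or below twice the highest valid dose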
* = called active by the depositor; i = inactive; · = no result given.

SMILES	Vc quorum ag-1	FadD28 binding	BioA inh	TcdB GH inh	Vc quorum ag-2	others
C[C@@H]1CCCCO[C@@H](CN(C)Cc2ccc(C(F)(F)F)cc2)[C@H](C)CN([C@@H](C)CO)C(=O)c2cc(NS(=O)(=O)c3ccc(F)cc3)ccc2O1	·	·	-1	0	·
COCc1[nH]nc2c1C1(CCC3(CC1)OCCO3)C(C#N)=C(N)O2	17*	-4	1	·	0
CCc1csc(N2[C@H](CO)[C@H](c3ccccc3)[C@@H]2CNCCOC)n1	·	·	2	·	·
COc1ccc(NC(=O)CSc2ccc3c(c2)OCCO3)cc1OC	25*	-1	0	·	0
COc1ccccc1NC(=O)c1nn(-c2ccc(Cl)cc2)ccc1=O	25*	0	-2	·	1
COCC(=O)Nc1ccc2c(c1)[C@H]1C[C@@H](CC(=O)NCCc3ccccc3)O[C@H](CO)[C@H]1O2	·	·	-1	1	·
CN1c2ccc(-c3ccccc3)cc2[C@H]2[C@H](CCN2C(=O)c2cccc(F)c2)[C@H]1CO	·	·	17	-1	·
Cn1cccc1C(=O)OCc1cc(-c2ccco2)on1	31*	-4	2	-3	39
CCCS(=O)(=O)N1CCC(C(=O)N2CCN(C(=O)OCC)CC2)CC1	15*	1	1	·	0
CO[C@@H]1CN(C)C(=O)c2cc(NC(=O)Nc3ccc(Cl)cc3)ccc2OC[C@H](C)N(C)C[C@@H]1C	·	·	0	-1	·
COCC(=O)N(C)C[C@@H]1Oc2ncc(-c3ccccc3OC)cc2C(=O)N([C@H](C)CO)C[C@H]1C	·	·	2	-1	·
Cc1noc(C)c1NC(=O)N(C)C[C@H]1OCCCC[C@H](C)Oc2ccc(NC(=O)NC3CCCCC3)cc2C(=O)N([C@@H](C)CO)C[C@@H]1C	·	·	-2	0	·
CC(C)N1CCc2c(sc(NC(=O)c3ccc(C(=O)c4ccccc4)cc3)c2C(N)=O)C1	0	-2	-2	1	·
COC(=O)c1cc(Br)ccc1OC(=O)c1cccnc1	17*	0	-1	·	0
Fc1ccccc1Nc1n[nH]c(=S)s1	i	-1	·	10*	·
O=C(NCC(c1cccnc1)N1CCN(c2ccc(F)cc2)CC1)c1ccc2c(c1)OCO2 (configuration not stated)	i	-2	3	·	·
CN(C(=O)Cn1cc(C(F)(F)F)cc(Cl)c1=O)C1CCS(=O)(=O)C1 (configuration not stated)	14	-2	-3	-11	1
COc1ccccc1-c1cnc2c(c1)C(=O)N([C@H](C)CO)C[C@@H](C)[C@@H](CN(C)Cc1cncnc1)O2	·	·	-2	-1	·
Cc1cccc(N(CC(N)=O)C2SC(=O)N(c3ccccc3)C2=O)c1 (configuration not stated)	25*	-4	-2	·	10
CC1=NN(c2ccccc2)C(=O)C1=Cc1ccccc1	i	-3	0	0	·
CCCc1cc(Nc2ccccc2OCC)n2ncnc2n1	3	-3	0	·	1
CCn1c(SCC(=O)Nc2ccc3c(c2)OCCO3)nnc1-c1ccccn1	12	0	-2	·	0
COc1cccc(N2CCN(C(=O)c3cc(-c4ccc(F)cc4)[nH]c3C)CC2)c1	-18	-1	0	1	·
COc1ccc(N=Nc2ccc(N)nc2N)cc1	0	-4	0	0	·
O=C(CNc1cc(S(=O)(=O)N2CCOCC2)ccc1N1CCCC1)Nc1ccc(Cl)cc1	97*	-4	-1	-1	0
SMILES	Vc quorum ag-1	FadD28 binding	BioA inh	TcdB GH inh	Vc quorum ag-2	others
O=C(Nc1nnc(C(F)(F)F)s1)C1COc2ccccc2O1 (configuration not stated)	19	1	1	·	1
Cc1cc(C)c(S(C)(=O)=O)c(Oc2ccc(C(C)(C)C)cc2)n1	12	2	·	·	0
C=CCNC(=O)CCCOc1ccc(C)cc1	35*	-1	2	·	10
COc1ccc(CN(C)C[C@@H]2Oc3ccc(NC(=O)Cn4cnnn4)cc3C(=O)N([C@H](C)CO)C[C@H]2C)cc1	·	·	7	1	·
Cc1cc(C)cc(OC(=O)c2cccnc2)c1	32*	-1	1	0	0
COc1ccc(C(=O)NCCCCc2ccccc2)cc1	1	-4	1	1	·
CC(C)CCOc1cccc(OCC(=O)N(C)C2CCS(=O)(=O)C2)c1 (configuration not stated)	7	-2	0	·	2
COCC(=O)Nc1ccc2c(c1)OC[C@H](C)N(CC1CC1)C[C@H](C)[C@H](OC)CN(C)C2=O	·	·	-2	·	·
COc1ccc(S(=O)(=O)Nc2ccc3c(c2)C(=O)N([C@H](C)CO)C[C@@H](C)[C@@H](CN(C)C(=O)NC2CCCCC2)O3)cc1	·	·	1	1	·
CN(C)c1ccc(C(=O)c2ccc(O)cc2O)cc1	0	-2	-2	·	·
CC(C)(C)OC(=O)NCCCC(CCCNC(=O)OC(C)(C)C)C(=O)O	12	1	-5	·	0
CCOC(=O)c1cnc(-n2nc(C)cc2C)nc1N(C)C	12	-2	3	·	2
CCCOc1ccc(/C=N/NC(=O)CSc2ccccn2)cc1OC	0	-3	4	0	·
CN(C)S(=O)(=O)c1cccc(NC(=O)COC(=O)/C=C/c2ccc(Br)o2)c1	0	-1	-1	1	·
CCCCCc1c(C)nc(N2CCc3ccccc3C2)[nH]c1=O	25*	-4	0	·	15
CCc1cc(C(=O)N2CCN(c3ccccn3)CC2)sc1C	0	1	2	1	·
CN(C)S(=O)(=O)c1cccc(NC(=O)COC(=O)c2ccc(Br)o2)c1	14	0	1	·	0
COc1ccc2nc(SC(C)C(=O)NCC(=O)Nc3ccc(F)c(F)c3F)[nH]c2c1 (configuration not stated)	14	-2	1	2	0
CC(C)NC(=O)N1C[C@@H]2[C@H](c3ccccc31)[C@H](CO)N2C(=O)c1ccncc1	·	·	3	-1	·
CCn1c(SCC(=O)OC)nnc1-c1ccc(C)cc1	0	-3	1	0	·
C[C@H](CO)N1C[C@H](C)[C@H](CN(C)Cc2ccc(C(=O)Nc3ccccc3N)cc2)Oc2ccc(NC(=O)CCC(F)(F)F)cc2C1=O	·	·	-2	0	·
COc1ccc(NC(=O)Nc2ccc3c(c2)CC(=O)N([C@H](C)CO)C[C@@H](C)[C@H](CN(C)S(=O)(=O)c2cn(C)cn2)O3)cc1	·	·	1	1	·
CCc1ccc(C(=O)Nc2nnnn2CC)cc1	·	·	·	·	·	HeLa 24h tox=-5
O=C(COC(=O)c1cccc(-n2cnnn2)c1)c1ccc(F)cc1	0	1	·	0	·
COc1ccccc1CNC(=O)c1ccc(S(=O)(=O)N(C)c2ccccc2)cc1	14	-4	-1	-1	0
CCOCCCN1CC(C(=O)NCCc2ccc(C)cc2)CC1=O (configuration not stated)	17*	-5	-2	·	0
